Where “and” joins values, the source holds several entries; their conditions need not be identical. Equal values may be shown once. Records with an inconclusive call do not appear. Calls of active or inactive are those of the source. Unless noted, cut-off not given; nearly all actives show AC50 up to about 26 µM.

Data on five molecules can be found in PubChem BioAssay.

Test [1] is described as follows: viability loss in pontine glioma line – cell-based, SU-DIPG-XXV, MIPE5.0, CellTiter-Glo, qHTS, dose response (AID 1347065).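 Further: cells exposed to compound for 48 hours before ATP readout.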 The note with it: CellTiter-Glo ATP luminescence. A general note: In ATP-based viability assays light output follows the ATP content of the culture.
Test [2] in a line: SU-DIPG-VI glioma cell viability, MIPE4.0 library, CellTiter-Glo luminescence, qHTS (AID 1347066; cut-off not given, nearly all actives have AC50 up to about 30 µM;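 further: cells exposed to compound for 48 hours before readout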). The settings on record: CellTiter-Glo ATP luminescence.
Test [3] in a line: JHH-DIPG-1 glioma cell viability, MIPE5.0 library, CellTiter-Glo luminescence, qHTS (AID 1347067).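 Further: cells exposed to compound for 48 hours before readout.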 The settings on record: JHH-DIPG-1 glioma viability, CellTiter-Glo ATP luminescence.
A short description of test [4]: SU-DIPG-XXV glioma cell viability, MIPE5.0 library, qHTS (AID 1347068; cut-off not given, nearly all actives have IC50 up to about 30 µM). A general note: qHTS replaces the single test concentration by a dilution series.
Test [5] can be described thus: phospholipid biosynthesis inhibitors in animal cells, primary screen, cell-based, LOPAC library, screen 4 (AID 1347384; call rule not given here). The note with it: phospholipid biosynthesis inhibition screen, at 10 µM.
A short description of test [6]: survival rescue of mitochondrial mutant cells in low glucose, primary screen, MELAS cybrids, Rieske KO mouse fibroblasts, CellTiter-Glo (AID 1508586;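 active means mean z-score across replicates of 1.96 or higher in either the MELAS or the Rieske mutant cell line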;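 further: z relative to plate mean and SD of compound and empty wells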).
Test [7] concerns the target NAD(+) hydrolase SARM1 (Homo sapiens) (UniProt Q6SZW1). Briefly: SARM1 TIR NADase inhibitors, cell lysate, NAD-Glo luminescence (AID 1508614;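 active means compound whose remaining NAD level is above about 45 nM, limit read from the data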). The settings on record: SAM-TIR HEK293T lysate NADase, at 1 µM, stronger effect = higher value.
In test [8] the target is Mitogen-activated protein kinase 7 (Homo sapiens) (UniProt Q13164). Briefly: ERK5 transactivation activators in reporter cells, primary screen, cell-based, HTS (AID 1508626;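 active means luciferase signal above three times the same-plate solvent-only control wells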;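 further: luciferase driven by Gal4-ERK5 fusion binding five Gal4 sites before minimal TATA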). The settings on record: HeLa Gal4-ERK5 transactivation, 18 h, at 5 µM, stronger effect = higher value.
Test [9] in a line: viability rescue of complex I mutant cybrids, primary screen, cell-based, galactose medium, ATP luminescence (AID 1645843;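 active means z-score of at least 1.8 in each of two replicates, scored against plate mean and spread of sample wells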;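 further: positive z means more ATP and so rescue of galactose-driven cybrid death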). The note with it: complex I mutant cybrid cells, 72 h, stronger effect = higher value.
The nature of test [10]: LFS_MB_P medulloblastoma growth inhibition, cell-based, chromothripsis tumors, cisplatin or BGB combos (AID 1671449; in the data active means inhibition above about 80%;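 further: cells exposed for 96 hours; 0% = vehicle DMSO and 100% = killing by high DMSO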). The note with it: LFS_MB_P medulloblastoma cells.
Test [11] in a line: HDN33 neuroblastoma growth inhibition, cell-based, chromothripsis tumors, cisplatin or BGB combos (AID 1671450; in the data active means inhibition above about 80%;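 further: cells exposed to compound for four days; 0% = vehicle DMSO and 100% = cell killing by high DMSO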). The note with it: HDN33 neuroblastoma cells, stronger effect = higher value.
A short description of test [12]: ICB984 medulloblastoma cell growth inhibition, synergistic combos for chromothripsis tumors, cisplatin or BGB combos (AID 1671451; call rule not given here;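 further: cells exposed for 96 hours before readout; 0% = vehicle DMSO and 100% = killing by high DMSO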). The note with it: ICB984 medulloblastoma cells, drug combinations, stronger effect = higher value.
Test [13] in a line: LFS_MB_1R medulloblastoma cell growth inhibition, synergistic combos for chromothripsis tumors, cisplatin or BGB combos (AID 1671452; in the data active means inhibition above about 80%;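 further: cells exposed for 96 hours before readout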). The settings on record: LFS_MB_1R medulloblastoma cells, stronger effect = higher value.
A short description of test [14]: HTB85 osteosarcoma cell growth inhibition, synergistic combos for chromothripsis tumors, BGB or cisplatin IC20 combos (AID 1671453; in the data active means inhibition above about 80%;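 further: cells exposed for 96 hours before readout; 0% = vehicle DMSO and 100% = high DMSO killing control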). The settings on record: HTB85 osteosarcoma cells, drug combinations, stronger effect = higher value.
The nature of test [15]: CRL2098 osteosarcoma cell growth inhibition, synergistic combos for chromothripsis tumors, BGB or cisplatin IC20 combos (AID 1671454; in the data active means inhibition above about 80%;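 further: cells exposed for 96 h before readout; 0% = vehicle DMSO and 100% = killing by high DMSO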). The settings on record: CRL2098 osteosarcoma cells, drug combinations, stronger effect = higher value.
Test [16] can be described thus: HD-MB03 medulloblastoma cell growth inhibition, synergistic combos for chromothripsis tumors, BGB or cisplatin IC20 combos (AID 1671455; in the data active means inhibition above about 83%;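 further: 0% = vehicle DMSO and 100% = high DMSO as cytotoxic control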). The settings on record: HD-MB03 medulloblastoma cells, stronger effect = higher value.
Setting [17] is: MELAS cybrid survival, CellTiter-Glo 48 h, stronger effect = higher value.
Setting [18] is: Rieske KO mouse fibroblast survival, CellTiter-Glo 72 h.
[19] abbreviates: measured here: combination with BGB IC40, at 0.05 µM.

Chain of NAD(+) hydrolase SARM1 (Homo sapiens) (Q6SZW1 whole entry, looked up, the tested form may be a part): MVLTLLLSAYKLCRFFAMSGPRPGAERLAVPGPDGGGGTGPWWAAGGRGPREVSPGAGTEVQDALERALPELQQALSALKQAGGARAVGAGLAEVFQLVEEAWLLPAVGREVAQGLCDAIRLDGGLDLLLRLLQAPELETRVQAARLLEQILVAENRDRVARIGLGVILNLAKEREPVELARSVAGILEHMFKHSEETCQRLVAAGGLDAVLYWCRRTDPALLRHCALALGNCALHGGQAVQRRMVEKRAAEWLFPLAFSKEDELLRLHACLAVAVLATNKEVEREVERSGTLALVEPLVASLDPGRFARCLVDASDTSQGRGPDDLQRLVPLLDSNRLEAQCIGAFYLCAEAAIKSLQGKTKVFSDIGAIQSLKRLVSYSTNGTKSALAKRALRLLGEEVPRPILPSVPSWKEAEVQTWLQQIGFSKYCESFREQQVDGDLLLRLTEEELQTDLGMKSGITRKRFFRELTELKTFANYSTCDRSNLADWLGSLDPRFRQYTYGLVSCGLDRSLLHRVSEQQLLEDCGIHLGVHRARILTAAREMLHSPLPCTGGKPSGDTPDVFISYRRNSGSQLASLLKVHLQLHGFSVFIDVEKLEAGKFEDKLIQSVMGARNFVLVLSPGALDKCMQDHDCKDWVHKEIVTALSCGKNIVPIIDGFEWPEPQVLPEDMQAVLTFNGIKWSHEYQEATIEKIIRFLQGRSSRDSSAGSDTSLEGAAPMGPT
Chain of Mitogen-activated protein kinase 7 (Homo sapiens) (Q13164 whole entry, looked up, the tested form may be a part): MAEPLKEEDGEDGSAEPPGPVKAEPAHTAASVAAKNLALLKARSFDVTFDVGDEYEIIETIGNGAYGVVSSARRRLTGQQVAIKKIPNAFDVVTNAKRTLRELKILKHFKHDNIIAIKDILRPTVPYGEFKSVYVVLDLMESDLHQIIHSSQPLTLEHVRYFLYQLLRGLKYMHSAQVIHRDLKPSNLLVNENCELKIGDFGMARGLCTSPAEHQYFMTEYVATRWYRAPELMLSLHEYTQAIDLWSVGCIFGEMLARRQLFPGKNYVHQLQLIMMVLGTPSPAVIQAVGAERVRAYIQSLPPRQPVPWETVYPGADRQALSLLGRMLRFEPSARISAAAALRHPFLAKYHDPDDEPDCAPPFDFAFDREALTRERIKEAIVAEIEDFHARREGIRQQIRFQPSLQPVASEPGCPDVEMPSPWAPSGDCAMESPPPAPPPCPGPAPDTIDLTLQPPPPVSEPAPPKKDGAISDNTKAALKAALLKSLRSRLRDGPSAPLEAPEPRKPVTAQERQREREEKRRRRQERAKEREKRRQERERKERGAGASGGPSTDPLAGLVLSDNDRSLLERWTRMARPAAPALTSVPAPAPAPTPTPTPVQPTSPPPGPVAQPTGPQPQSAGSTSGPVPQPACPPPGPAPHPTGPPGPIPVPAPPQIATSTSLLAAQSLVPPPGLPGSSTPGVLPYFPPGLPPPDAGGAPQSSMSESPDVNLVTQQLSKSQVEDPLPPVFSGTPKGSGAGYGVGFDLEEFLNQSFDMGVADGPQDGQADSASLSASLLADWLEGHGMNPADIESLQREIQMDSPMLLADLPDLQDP

In the case of `Clc1ccc2nsnc2c1NC1=NCCN1`, the result in test [1], in [2], in test [3], in [4] and in [5] was inactive. Moreover, the z-score is -0.43 (inactive) and 0.0544 (inactive) and -0.148 (inactive) in test [6] (setting [17]); 0.606 and 0.144 and -1.3 in [6] (setting [18]).

For the molecule `CC1(C)NC(=O)N(c2ccc([N+](=O)[O-])c(C(F)(F)F)c2)C1=O`, the call in test [1], in test [2], in [3], in test [4] and in test [5] was inactive. In addition, the z-score in [6] (setting [17]) is 1.34 (inactive); in [6] (setting [18]), -0.252; in [9], -0.59 (inactive) and -0.55 (inactive). In addition, the remaining NAD in [7] was 10 nM (inactive). Besides, the luciferase signal in test [8] was 100 AU (inactive).

As to `CN1CCC(=C2c3ccccc3CC(=O)c3sccc32)CC1`, the result in test [1], in [2], in [3], in [4] and in [5] was inactive. Further, the z-score in test [6] (setting [17]) is -0.303 (inactive) and -0.251 (inactive) and -0.573 (inactive); in test [6] (setting [18]), -0.862 and -0.369 and 0.333. Further, the remaining NAD in test [7] is 10 nM (inactive). For the same molecule, in [8], the luciferase signal was 76 AU (inactive).

`NC(=O)OCC(COC(N)=O)c1ccccc1`: the result in test [1], in test [2], in test [3], in [4] and in [5] was inactive. The z-score was 0.426 (inactive) and -0.303 (inactive) in [6] (setting [17]); 0.386 and -0.256 in test [6] (setting [18]); 0.13 (inactive) and 0.59 (inactive) and 0.445 (inactive) in [9]. Further, the luciferase signal in test [8] was 112 AU (inactive).

In general, inhibition refers to the relative decrease from the control value, in per cent. As for `Nc1nc2c(ncn2COC(CO)CO)c(=O)[nH]1`, the molecule was called inactive in test [1], in [2], in test [3], in test [4] and in test [5]. The remaining NAD in [7] is 10 nM (inactive). For the same molecule, the inhibition was -14.4% (inactive) in test [10] (at 0.5 µM, stronger effect = higher value); -4.12% in [10] (measured here: combination with BGB IC20, at 0.005 µM); -22.8% in test [10] (measured here: combination with BGB IC40, at 0.005 µM); 1.72% in test [10] (setting [19]); -35.5% in test [10] (measured here: combination with cisplatin, at 0.5 µM, stronger effect = higher value); 126% in test [10] (measured here: combination with cisplatin, at 5 µM, stronger effect = higher value). In addition, the inhibition in [11] (BGB combo, at 5 µM) is 30.5%; in [11] (at 0.5 µM), -5.69% (inactive); in [11] (cisplatin combo, at 5 µM), 55%; in [11] (measured here: with BGB IC20 combination, at 0.5 µM), -10.7%; in [11] (measured here: with cisplatin IC20 combination, at 0.5 µM), 0.325%; in [11] (single agent, at 5 µM), 66%. Also, the inhibition is -34.3% in test [12] (BGB IC20 combo, at 0.005 µM); -7.26% in test [12] (BGB IC40 combo, at 0.005 µM); 96.7% in test [12] (BGB IC40 combo, at 0.05 µM); -23.8% (inactive) in test [12] (at 0.5 µM); 96.7% in test [12] (cisplatin combo, at 0.05 µM); -39.7% in test [12] (cisplatin combo, at 0.5 µM). Further, the inhibition was -4.59% in [12] (cisplatin combo, at 5 µM); -6.09% in [12] (measured here: 5 uM single agent, at 5 µM); 26.9% (inactive) in [13] (at 0.5 µM); -58.1% in test [13] (setting [19]); 61.8% in test [13] (measured here: combination with cisplatin, at 0.5 µM); 106% in test [13] (measured here: combination with cisplatin, at 5 µM). For the same molecule, the inhibition in test [14] (at 0.5 µM) is -13.4% (inactive); in test [14] (measured here: with BGB IC20, at 0.5 µM), -37.4%; in test [14] (measured here: with BGB IC20, at 5 µM) it was 32.5%; in [14] (measured here: with cisplatin IC20, at 0.5 µM) it was -11.6%; in test [14] (measured here: with cisplatin IC20, at 5 µM), 68.7%; in test [14] (single agent, at 5 µM), 71%. The inhibition in test [15] (at 0.5 µM) is 2.15% (inactive); in test [15] (measured here: combination with BGB at IC20, at 0.5 µM), 2.66%; in test [15] (measured here: combination with cisplatin at IC20, at 0.5 µM), 0.146%; in test [16] (at 0.5 µM), -7.18% (inactive); in test [16] (measured here: combo with BGB at IC20, at 0.5 µM), -5.76%; in test [16] (measured here: combo with cisplatin at IC20, at 0.5 µM), -11.1%.
